Screening data deposited in PubChem BioAssay by National Center for Advancing Translational Sciences (NCATS).
Pf growth 48h: inhibits P. falciparum growth in the first generation, 48 h | P. falciparum luciferase growth in erythrocytes, 48 h | Potency, µM (top dose mostly 28.7 µM), for inactives: at the highest dose activity change, negative = inhibition, actives largely listed as inhibitors | actives 5.9% (n = 310,000); also: potency is read from the fitted curve at half-maximal effect
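Here the parasites carry a stable luciferase gene and grow inside erythrocytes in Albumax-based RPMI medium with compound for one erythrocytic cycle. Activity is scored as loss of luminescent signal.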
HCMV inh: human cytomegalovirus inhibition. HFF cells, HCMV-luciferase reporter, 72 h; active compounds read low. activity change, negative = inhibition, % at 57.5 µM. actives 4.5% (n = 410,000). AID 1259415; in the data active = activity change below about -60%; inconclusive = no clear call, values can overlap the other calls; inactive = above about -39%
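Steps: HFFs plated, 16 h 37C; compounds added; HCMV-luciferase added to MOI 1 PFU/cell; 72 h 37C; OneGlo reagent, 5 min room temperature; luminescence read, normalized to controls.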
Pf growth 96h: P. falciparum growth inhibition at 96 hour, primary screen for plastid delayed-death inhibitors | actives 6.9% (n = 320,000) | AID 504834 | Potency, µM (top dose mostly 28.7 µM), without a hit: at the top dose activity change, negative = inhibition, most hits filed as inhibitors | P. falciparum luciferase reporter growth, 96 h; also: potency is read from the fitted curve at half-maximal effect
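Cell-based qHTS: luciferase-tagged P. falciparum in erythrocytes (2% hematocrit, 0.05% parasitemia final) incubated with compounds for 96 hours, 37 C, 5% CO2; luciferase detection reagent then added and luminescence measured.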
Sm TGR inh: inhibitors of Schistosoma mansoni thioredoxin glutathione reductase; purified TGR, DTNB reduction, TNB absorbance 405 nm; Potency, µM (series often up to 114 µM), without a hit: top-dose activity change, negative = inhibition, usual class: inhibitors; actives 3% (n = 360,000); AID 485364; also: potency is read from the fitted curve at half-maximal effect; nearly all actives have a fitted effect of over 60% in size
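First, TGR (20 nM dispensed) and NADPH were mixed with compound. Second, a 15 min room-temperature incubation followed. Third, further NADPH and then DTNB were added to start the reaction. Finally, TNB absorbance was monitored kinetically.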
FBPA Giardia inh: Giardia lamblia aldolase inhibition; A8B2U2; purified Giardia FBPA; Potency, µM (doses to about 59.6 µM), for inactives: top-dose activity, negative = inhibition, hits mostly inhibitors; actives 0.71% (n = 290,000); AID 2451; also: potency is read from the fitted curve at half-maximal effect; nearly all actives have a fitted effect of over 55% in size
Target sequence (A8B2U2 whole entry, looked up): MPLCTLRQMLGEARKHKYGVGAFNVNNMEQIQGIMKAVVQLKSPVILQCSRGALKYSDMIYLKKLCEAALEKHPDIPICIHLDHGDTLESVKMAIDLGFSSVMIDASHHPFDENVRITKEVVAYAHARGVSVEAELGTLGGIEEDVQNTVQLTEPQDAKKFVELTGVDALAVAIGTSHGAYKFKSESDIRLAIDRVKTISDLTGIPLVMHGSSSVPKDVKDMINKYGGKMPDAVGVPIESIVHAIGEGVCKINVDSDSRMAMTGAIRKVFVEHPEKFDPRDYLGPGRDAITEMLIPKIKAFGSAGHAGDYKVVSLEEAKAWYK
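Giardia FBPA (40 nM reagent) was preincubated 10 min at RT with compound (up to 57.5 uM final), then substrate plus GAPDH/TPI/NAD/arsenate coupling system with diaphorase/resazurin was added; resorufin fluorescence (525/598 nm) was read after 20 min.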
Starred values were filed as active, the others as inactive; i = inactive; ? = inconclusive; nt = no result shown; ! = a repeat was not active. Shown are actives, neighbours in structure and some others; about 14% of the full set was active somewhere. Unless noted, calls follow the shape of the dose curve; as a rule, active = well fitted curve in the direction sought with a large enough effect; inconclusive = small, poorly fitted or top-dose-only effect, or another doubt; inactive = no such curve, though single readings can be large; an effect the other way counts as inactive or inconclusive. % is scaled to controls: 0 for no effect and ±100 for the full control effect.

SMILES	Pf growth 48h	HCMV inh	Pf growth 96h	Sm TGR inh	FBPA Giardia inh
O=c1[nH]nc(-c2ccc[nH]2)[nH]1	nt	7	nt	nt	nt
Cc1ccc(NC(=O)c2oc3ccc(S(=O)(=O)N(C)C4CCCCC4)cc3c2C)cc1Cl	nt	-24	nt	0%	nt
CC(C)c1oc(=O)cc2c1[C@@H](O)[C@H]1OC(=O)[C@@]3(C)CC[C@@H](O)[C@@]2(C)C13 (some centres undefined)	2.9µM*	-97*	2.6µM*	3%	3%
C/C(CCC(=O)OC[C@H]1O[C@H](C#Cc2ccccc2)C=C[C@@H]1Oc1ccc(C)cc1)=N\O[C@@H](C)CN1CCCCc2nc(C)c(C)cc21	15µM*	nt	4.1µM*	35µM*	-8%
CCOC(=O)Cc1csc(NC(=O)CCS(=O)(=O)Cc2ccccc2)n1	0%	31	-17%	20µM*	6%
Cc1nc2c(-c3ccccc3)c(C)[nH]n2c(=O)c1Cc1ccccc1	10µM*	-37	6%	nt	-3%
O=C1CCCC(=O)C1CS(=O)(=O)c1ccccc1	0%	20	-10%	2.2µM*	?
COc1ccc(NC(=O)CSC2=Nc3ccccc3C3=NC(CCC(=O)NC4CCCCC4)C(=O)N23)cc1Cl (centres undefined)	nt	16	nt	10%	nt
O=c1[nH]c(SCc2nc3c(cnn3-c3ccccc3)c(=O)[nH]2)nc2ccccc12	41%	-92*	28%	4%	-13%
COc1ccc2c(c1O)-c1cccc3c1C(C2)N(C)CC3 (centres undefined)	nt	nt	nt	nt	-23%
Cc1cc(CSc2nc(C)cc(=O)[nH]2)c2ncccc2c1	48%	-30	0%	4%	6%
CCC(=O)Nc1sc2c(c1C#N)CCC2	22%	5	?	-16%	1%
COCCN(C(=O)CCc1ccc(OC)cc1)c1nnc(-c2ccncc2)s1	11%	-4	34%	0%	-15%
Cc1ccc(OCC(=O)Nc2sc3c(c2C#N)CCC3)cc1	117%	60	58%	0%	8%
O=c1oc2ccccc2cc1-c1cn2ccccc2n1	2%	-63*	-21%	-32%	-17%
CCSc1ccc(-c2cc(NC=O)c3ncc(-c4cccc(C(=O)NCCN(C)C)c4)n3c2)cc1	nt	-21	nt	nt	nt
Cc1ccc2nc(SCc3nc4c(cnn4-c4ccccc4)c(=O)[nH]3)[nH]c2c1	-16%	-83*	-22%	-23%	3%
Cc1c(C)c2cc(Cl)c(OCC(=O)N3CCN(c4ccc(F)cc4)CC3)cc2oc1=O	8%	-24	-1%	-4%	nt
COc1ccc(C(=O)O/N=C(\N)c2ccccc2)c(OC)c1	-66%	-78*	-72%	0%	-6%
COc1cccc(-c2ccc(NC(=O)C3CCCN(Cc4ccc(CO)o4)C3)cc2)c1 (centres undefined)	?	-2	?	-16%	nt
C/C(=N\NC(=O)c1ccoc1C)c1cccnc1	53%	-4	i	-3%	3%
COc1cccc(CN2CC(C(=O)NCCCn3cccn3)CCC2=O)c1 (centres undefined)	-3%	58	28%	-7%	nt
Nc1cccc(C(=O)N/N=C/c2ccsc2)c1	102%	-17	65%	-2%	-1%
COc1ccc(-c2nnc(SCC(=O)N3CCCc4ccccc43)o2)cc1OC	-8%	1	12µM*	-14%	1%
Cc1cccc(C)c1-n1c(SCC(=O)N2CC(=O)Nc3ccccc32)nc2ccccc2c1=O	13µM*	?	-101%	8%	2%
SMILES	Pf growth 48h	HCMV inh	Pf growth 96h	Sm TGR inh	FBPA Giardia inh
CCOC(=O)C1CCN(CC(=O)c2c(C)n(C)c3ccc(OC)cc23)CC1	15%	3	4%	-24%	-11%
O=C1OCC/C1=C\OCCCO/C=C1\CCOC1=O	34%	66	20%	4%	0%
O=C(Cc1ccc([N+](=O)[O-])cc1)N/N=C/c1ccc([N+](=O)[O-])o1	?	-18	?	?	-29%
CCc1ccc(CCC(=O)Nc2sc3c(c2C#N)CCCC3)o1	-19%	-75*	nt	-27%	-6%
Cc1ccc(NC(=O)CCNS(=O)(=O)c2ccc3c(c2)oc(=O)n3C)c(C)c1	?	-10	12µM*	-32%	7%
c1ccc(-c2nc3nonc3c3nc4ccccc4n23)cc1	-5%	3	13µM*	-3%	7%
CN(C(=O)C(C)(C)C)C1c2c(ccc3ccccc23)OCC1CO (centres undefined)	-4%	55	-28%	-2%	-3%
CCCC(c1nnnn1CCOC)N(Cc1cc2cc(C)c(C)cc2[nH]c1=O)CC1CCCO1 (centres undefined)	?	25	?	?	?
O=C1NCN(c2ccccc2)C12CCNCC2	2.6µM*	21	?	-33%	0%
Oc1cc(O)cc(/C=C/c2ccc(O)c(O)c2)c1	-3%	117	1%	22µM*	?
O=C(O)/C(=C1\OC(=O)c2ccccc21)c1ccccc1	-19%	-12	-9%	-2%	19%
COc1cc(Cn2c(N)c(C#N)c3nc4ccccc4nc32)cc(OC)c1	?	18	2.3µM*	4%	-27%
CC[C@@]1(O)C(=O)OCc2c1cc1n(c2=O)Cc2cc3c([N+](=O)[O-])cccc3nc2-1	8.5µM*	nt	?	nt	nt
COCC(=O)N/N=C\c1ccc(OC/C=C/c2ccccc2)c(OC)c1	4.7µM*	-1	-3%	-5%	2%
CC(=O)c1c(C)[nH]c(C(=O)OCC(=O)Nc2cc(S(=O)(=O)N3CCCC3)ccc2Cl)c1C	-22%	?	24%	-7%	0%
O=C(CCN1C(=O)/C(=C/c2cccs2)SC1=S)Nc1ccc(C(=O)O)c(O)c1	29%	?	-5%	0%	nt
COCCCNC(=O)C1CCN(c2nc(C)cc(C)n2)CC1	3%	8	5.2µM*	4%	1%
COC(=O)C/C=C/[C@@H](C)[C@@H](/C=N/OC[C@H]1O[C@H](c2ccccc2)C=C[C@@H]1Oc1ccc(OC)cc1)NS(=O)(=O)c1ccc(C)cc1	12µM*	nt	7.4µM*	-17%	-11%
CC12CC(c3ccccc3O1)C(C(=O)N1CCOCC1)C(=O)N2 (centres undefined)	7%	35	?	4%	0%
c1ccc(CSc2ccc(-c3ccco3)nn2)cc1	195%	-25	211%	22µM*	-3%
